Hits are enriched below; roughly 11% of the tested compounds scored in any of these assays.
BAZ2B block – BAZ2B (human) inhibition | Q9UIF8 | Potency, µM (top dose mostly 114 µM), usual class: inhibitors | hit rate 4.4% among 360,000 | AlphaScreen BAZ2B-H3K14Ac peptide displacement; note: nearly all actives have a fitted effect of over 60% in size
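BAZ2B (50 nM) with biotin-H3(5-23)K14Ac peptide (50 nM) in PBS pH 7.4, 0.01% Tween-20, preformed 30 min, then compound 30 min at room temperature; top concentration 110uM. AlphaScreen streptavidin donor/nickel chelate acceptor beads (10 ug/mL final), 20 min dark, signal read.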
G9a block – blocks human histone lysine methyltransferase G9a; G9a H3K9 monomethylation, AlphaScreen, 2 h; Potency, µM (series often up to 102 µM), usual class: inhibitors; hit rate 8.8% among 350,000; note: nearly all actives have a fitted effect of over 75% in size
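Using a bead-based AlphaScreen, monomethylated H3K9 product from 2 h room-temperature reactions (G9a 20 nM, peptide 500 nM, SAM 20 uM) was detected with 0.5 ug/mL rabbit anti-H3K9me1 antibody.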
VDR inh – inhibitors of human vitamin D receptor. AID 504847. Potency, µM, most hits filed as inhibitors. VDR-SRC2-3 peptide fluorescence polarization, 2 h. hit rate 0.93% among 400,000. P11473
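Measured by FP: displacement of SRC2-3 coactivator peptide from VDR by library compounds, following a two-hour ambient incubation.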
PLK1 PBD block – inhibitors of human PLK1 polo-box domain binding. Plk1 PBD binding of FITC phosphopeptide, fluorescence polarization. Potency, µM, usual class: inhibitors. hit rate 2.8% among 360,000; note: series mostly up to about 57 µM; nearly all actives have a fitted effect of over 65% in size
HP1b chromo inh – inhibitors of HP1-beta chromodomain binding to methylated histone tails | AlphaScreen HP1-beta / biotin-H3K9me3 peptide binding | hit rate 0.56% among 390,000 | P83916 | Potency, µM (doses to about 114 µM), most hits filed as inhibitors | AID 540317; note: nearly all actives have a fitted effect of over 70% in size
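Compound inhibition of the preformed complex between 50 nM HP1-beta and 50 nM biotinylated H3K9me3 peptide was read by AlphaScreen. Buffer was PBS pH 7.4 with 0.01% Tween-20. Incubations ran 30 min at room temperature, with 10 ug/mL donor/acceptor beads.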
JMJD2A Tudor – JMJD2A Tudor domain (human) inhibition; AID 504339; Potency, µM (top dose mostly 114 µM), actives largely listed as inhibitors; hit rate 4.4% among 390,000; AlphaScreen JMJD2A-Tudor / H3K4me3 peptide binding; note: nearly all actives have a fitted effect of over 50% in size
Of the large screens only hits and unclear results are named; the others gave an inactive call. Calls come from the whole dose curve; as a rule, active = well fitted curve in the direction sought with a large enough effect; inconclusive = small, poorly fitted or top-dose-only effect, or another doubt; inactive = no such curve, though single readings can be large; an effect the other way counts as inactive or inconclusive.

CC1=NOC(=O)/C1=C/c1ccc(-c2ccc(Cl)cc2)o1	BAZ2B block inconclusive, G9a block 4.5µM (no result: VDR inh, PLK1 PBD block, HP1b chromo inh, JMJD2A Tudor)
C#CCOCCOCCOCCNc1nc(N2CCN(C(=O)CCCCCCCCCCNC(=O)[C@H]([C@@H](C)CC)n3cc(CCCCCN)nn3)CC2)nc(N2CCN(C(=O)CCCCCCCCCCNC(=O)[C@H](CCCCN)n3cc(CCCC(=O)O)nn3)CC2)n1	BAZ2B block inconclusive, JMJD2A Tudor inconclusive
CN(CCOc1ccccc1)C(=O)c1cc(S(=O)(=O)N2CCOCC2)c(Cl)cc1Cl	none (no result: BAZ2B block, G9a block, VDR inh, HP1b chromo inh, JMJD2A Tudor)
C=CCOC(=O)N[C@H](/C(C(=O)OC)=C(\C)NCc1ccccc1)c1ccc(Br)cc1	none (no result: BAZ2B block, G9a block, PLK1 PBD block, HP1b chromo inh, JMJD2A Tudor)
O=C(CC(Nc1ccccc1Cl)C(=O)O)c1ccccc1 (stereo unspecified)	G9a block inconclusive, VDR inh 25µM
CCc1ccc(OCC(=O)N/N=C/c2cc([N+](=O)[O-])ccc2N2CCOCC2)cc1	none
N#Cc1ccc(C(C(=O)NC2CCCCC2)n2c(=O)c(-c3cc4ccccc4[nH]3)nc3ccccc32)cc1 (stereo unspecified)	none (no result: BAZ2B block, G9a block, VDR inh, HP1b chromo inh, JMJD2A Tudor)
CCOC(=O)C1CCN(S(=O)(=O)c2nc3nc(C)cc(C)n3n2)CC1	PLK1 PBD block 30µM
Cc1c(/C=N/NC(=O)c2cc(Br)ccc2O)c(=O)n(C)c(=O)n1C	none
CCOC(=O)c1sc(NC(=O)/C=C/c2ccc(F)cc2)nc1C	PLK1 PBD block 21.2µM, HP1b chromo inh inconclusive (no result: G9a block)
COc1cc(OC)c(/C=N/N2CCN(c3ccccc3OC)CC2)c(OC)c1	BAZ2B block inconclusive, JMJD2A Tudor inconclusive
CCc1cc(C(=O)N2CCOCC2)c(NC2=NS(=O)(=O)c3ccccc32)s1	G9a block 89µM
COc1ccc(-c2cn3cc(Cl)ccc3n2)cc1OC	BAZ2B block inconclusive, G9a block 79µM
O=S1(=O)N=C(N/N=C/c2cccs2)c2ccccc21	none
CCCCN1C=CC(=C2C(=O)c3ccccc3C2=O)C=C1	G9a block 50µM
S=c1[nH]ncc2ccccc12	G9a block 45µM, JMJD2A Tudor 50µM
COc1ccc(C(=O)Nc2nc3n(n2)C(c2ccc(Cl)cc2)C=C(c2ccccc2)N3)cc1OC (stereo unspecified)	BAZ2B block 28.2µM, G9a block inconclusive, JMJD2A Tudor 56.2µM (no result: PLK1 PBD block)
Cc1n[nH]c(=O)c2c(NC(=O)CSc3ccccc3Cl)oc(C)c12	G9a block 32µM, PLK1 PBD block inconclusive
Cc1cc(NC(c2cccnc2)c2ccc3cccnc3c2O)no1 (stereo unspecified)	BAZ2B block 7.9µM, G9a block 35µM, JMJD2A Tudor 32µM
CC1CCN(CCCOc2ccc(Cl)cc2Br)CC1	BAZ2B block inconclusive, G9a block 20µM, HP1b chromo inh inconclusive, JMJD2A Tudor 20µM
Cc1[nH]c2ccccc2c1Cc1nnc(SCc2ccccc2)o1	BAZ2B block inconclusive, G9a block 70.8µM, JMJD2A Tudor inconclusive
O=C1c2ccccc2NC(c2ccc(Br)s2)N1O (stereo unspecified)	none (no result: BAZ2B block, G9a block)
OCC[C@H]1C[C@@H](O)[C@H](O)[C@@]2(Cc3ccccc3O2)O1	none
O=C(c1ccncc1)N1CCN(S(=O)(=O)c2ccccc2Br)CC1	none
COc1cc(OC)c(NC2(c3ccccc3)C(=O)c3ccccc3C2=O)cc1Cl	BAZ2B block 22µM, G9a block 13µM, HP1b chromo inh inconclusive, JMJD2A Tudor 20µM (no result: PLK1 PBD block)
COc1ccccc1NC(=O)C1=C(C)Nc2c(C(=O)Nc3ccc(F)cc3)cnn2C1c1cccc([N+](=O)[O-])c1 (stereo unspecified)	none (no result: PLK1 PBD block)
Clc1ccc(CNc2ncnc3[nH]ncc23)cc1Cl	none (no result: BAZ2B block, G9a block)
CCOC(=O)c1ccccc1NC(=O)c1cc2ccc3cccnc3c2[nH]1	none (no result: PLK1 PBD block)
O=C(CSC(=S)N1CCOCC1)Nc1ncc2c(n1)CC(c1ccco1)CC2=O (stereo unspecified)	none
COC(=O)C1=C[C@@H](C(=O)OC)C2C3=C(C(=O)[C@@]2(C)NC(=O)c2ccccc2)[C@H](C)n2c(=O)n(-c4ccccc4)c(=O)n2[C@@H]3C1 (stereo partly specified)	none (no result: BAZ2B block, G9a block, PLK1 PBD block)
Cc1cccc(C(=O)N2CCCC(N3CCN(Cc4ccc5c(c4)OCO5)CC3)C2)n1 (stereo unspecified)	none (no result: G9a block)
O=C(O)c1cc(N/N=C/c2ccc3c(c2)OCO3)ccc1Cl	BAZ2B block inconclusive, G9a block 50.1µM
O=C(CN1CCN(S(=O)(=O)c2ccc3c(c2)OCCO3)CC1)Nc1cccc(F)c1	G9a block 56µM
O=C(c1cccc(F)c1)N1CCC(N2CCOCC2)CC1	BAZ2B block 50µM, G9a block inconclusive, HP1b chromo inh inconclusive, JMJD2A Tudor 7.9µM
Cn1c(=O)c(-c2cc(F)cc(F)c2)nc2cnc(Nc3ccccc3)nc21	none (no result: BAZ2B block, PLK1 PBD block, HP1b chromo inh, JMJD2A Tudor)
O=C(c1cc(C(F)(F)F)cc(C(F)(F)F)c1)N1CCC2(CCCN(c3ncccn3)C2)CC1	none (no result: BAZ2B block, PLK1 PBD block, HP1b chromo inh, JMJD2A Tudor)
COC(=O)[C@H]1O[C@@H](c2cc(OC)c(C)c(OC)c2OCc2ccccc2)[C@H](C)[C@H]2O[C@@]12C	none (no result: BAZ2B block, G9a block, PLK1 PBD block, HP1b chromo inh, JMJD2A Tudor)
Cc1cccc2sc(NC(=O)c3ccc(OCC4CCCO4)cc3)nc12 (stereo unspecified)	none
O=C(CN1C(=O)NC2(CCCCC2)C1=O)Nc1ccccc1N1CCCC1	none
COC(=O)c1ccc2c(c1)SC1=C(CCCC1=O)N2	BAZ2B block 39.8µM, G9a block inconclusive
Cn1ccnc1C(=O)c1cc(SCC(=O)NCc2ccccc2)nc2ccccc12	BAZ2B block inconclusive, G9a block inconclusive, PLK1 PBD block 21µM
CCCCCn1c(=N)c(S(=O)(=O)c2ccccc2)cc2c(=O)n3ccccc3nc21	none (no result: PLK1 PBD block)
CC(C)C(=O)Nc1ccc2nn(-c3ccc(F)cc3)nc2c1	G9a block inconclusive
COc1ccc(N2CCN(C(=O)CCNS(=O)(=O)c3ccc4c(c3)CCN4C(=O)C3CC3)CC2)cc1	G9a block inconclusive (no result: PLK1 PBD block)
CC(=O)NC1=NC(=O)/C(=C/c2cc(C)n(-c3ccc(NC(C)=O)cc3)c2C)S1	BAZ2B block inconclusive, G9a block inconclusive
O=[N+]([O-])c1ccc(-c2cc(-c3ccncc3)nc3ccc4ccccc4c23)cc1	BAZ2B block inconclusive, G9a block 44.7µM
CC(C)(C)OC(=O)NCCc1onc(-c2ccccc2F)c1C(=O)O	none (no result: BAZ2B block, G9a block, VDR inh, HP1b chromo inh, JMJD2A Tudor)
O=C(NNC(=S)NC(=O)c1ccccc1Cl)c1cccc([N+](=O)[O-])c1	G9a block 35.5µM

Source: PubChem BioAssay (National Center for Advancing Translational Sciences (NCATS))
